About 590 (28%) of roughly 2,100 compounds were called active. Roughly 42% stayed inconclusive and do not appear here. The list shows a part of the results. Unmarked numbers belong to inactive results. Calls come from the whole dose curve; as a rule, active = well fitted inhibition curve with a large enough effect; inconclusive = small, poorly fitted or top-dose-only effect; inactive = flat fitted curve, though single readings scatter.
Molecular target: DNA dC->dU-editing enzyme APOBEC-3F (Homo sapiens) (UniProt Q8IUX4)
Sequence (Q8IUX4 whole entry, looked up): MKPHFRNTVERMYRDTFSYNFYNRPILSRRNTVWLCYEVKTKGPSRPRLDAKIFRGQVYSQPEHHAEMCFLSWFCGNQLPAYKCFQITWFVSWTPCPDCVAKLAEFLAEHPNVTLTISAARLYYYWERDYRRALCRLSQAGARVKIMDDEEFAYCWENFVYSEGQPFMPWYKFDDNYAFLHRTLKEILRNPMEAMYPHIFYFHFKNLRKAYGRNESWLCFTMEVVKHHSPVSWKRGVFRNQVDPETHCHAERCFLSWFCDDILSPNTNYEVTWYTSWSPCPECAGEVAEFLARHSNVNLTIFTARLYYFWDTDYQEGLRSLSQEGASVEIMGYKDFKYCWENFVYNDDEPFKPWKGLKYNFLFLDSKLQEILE
Assay: qHTS for inhibitors of Vif-A3F interactions: Cherry picks; note: nearly all actives have a fitted effect of over 70% in size;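 for max response: % of control where 0% means no effect; active compounds raise eYFP fluorescence by blocking Vif-driven A3F loss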
Settings: HeLa A3F-eYFP + Vif (tagged APOBEC3F with the HIV-1 protein that degrades it), eYFP fluorescence, 24 h
Method in brief: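 Read-out: yellow fluorescence (ex 488 nm, em 500-530 nm) by laser-scanning cytometer after 24 h compound exposure, several concentrations, at 37 deg C. Cells: HeLa line stably co-expressing Vif and C-terminally eYFP-tagged A3F; MG132 served as positive control.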
Potency is the fitted concentration of half-maximal effect.

SMILES | max response [%] | Potency
N#C/C(=C\c1ccc(-c2ccc(F)cc2F)o1)c1nc2ccccc2[nH]1 |  | 20.6 µM (active)
Cn1c(N)c(-c2ccccc2)c2ccc([N+](=O)[O-])cc2c1=O |  | 4.98 µM (active)
CCN(CC)C(=O)c1sc2nc(-c3cccs3)cc(-c3ccc(Cl)cc3)c2c1N |  | 15.8 µM (active)
CCNc1cc(N2CCN(C3CCCCC3)CC2)c2noc3c2c1C(=O)c1ccccc1-3 |  | 18.4 µM (active)
COC(=O)c1ccccc1NC(=O)C1CC(=O)N(c2ccc(OC)cc2)C1 (stereo not drawn) | -29 | 
COc1ccc(S(=O)(=O)Nc2cc(Sc3ncn[nH]3)c(O)c3ccccc23)cc1 | -14.9 | 
COc1ccc(-c2cc(-c3nnc(COC(=O)c4ccncc4)o3)c3ccccc3n2)cc1OC | 2.21 | 
CC[n+]1ccccc1/C=C/c1ccc(N(C)C)cc1 |  | 20.6 µM (active)
O=C(COc1ccccc1-c1ccccc1)NN=C1CCCC1 | -15.6 | 
CN(C)CCCNc1cc(N2CCN(C3CCCCC3)CC2)c2noc3c2c1C(=O)c1ccccc1-3 |  | 9.2 µM (active)
NC(=O)C1CCN(c2nc3ccccc3nc2NS(=O)(=O)c2ccc(Br)cc2)CC1 | -0.959 | 
COc1ccc2nccc(/C=C/c3ccc(N(C)C)cc3)c2c1 |  | 23.1 µM (active)
CCCC(=O)NC1=C(Cl)C(=O)c2ccccc2C1=O | 5.27 | 
Cc1cccc2cc3c(N)c(C(=O)N4CCOCC4)sc3nc12 |  | 7.31 µM (active)
CC1CCN(c2ccc3c(c2)S(=O)(=O)c2cccc(C(=O)NCc4cccc(F)c4)c2C3=O)CC1 |  | 14 µM (active)
COc1ccc(N/C=C/c2nc(SC)nnc2C)cc1 | -11.1 | 
COc1ccc2[nH]c3c(c2c1)CCNC3c1ccc([N+](=O)[O-])o1 (stereo not drawn) |  | 23.1 µM (active)
Cc1cc(N2CCCC2)ccc1/C=C1\NC(=S)N(C)C1=O |  | 1.84 µM (active)
CCOc1ccc(N(C)c2ccc(/C=C3/SC(=S)NC3=O)cc2)cc1 |  | 15.8 µM (active)
C/C(=N\NC(=O)c1cc(C)nc2ccccc12)c1ccncc1 | -5.92 | 

SMILES | max response [%] | Potency
O=[N+]([O-])c1cc(O)c2ncccc2c1 | -7.28 | 
CC(C)(C)c1ccc(Oc2ccc(NC(=O)c3ccccc3C(=O)O)cn2)cc1 | 1.93 | 
Cc1cc(-c2nc(C)c(C(=O)NN)s2)no1 | -13.4 | 
CN(C)c1ccc(/C=C/c2ccncc2)cc1 | -29.1 | 
CC(C)(C)NCC(=Cc1ccccc1)C(=O)c1ccccc1 | 10 | 
Cc1nc(NC(=O)/C=C/c2ccco2)sc1C | -21.9 | 
Cc1ccc2c(/C=C/c3ccc(N(C)C)cc3)ccnc2c1 |  | 18.4 µM (active)
CCN(CC)c1ccc(/C=C/c2cccc[n+]2C)c(OC)c1 |  | 3.14 µM (active)
O=S(=O)(N=C1C=CC(=NS(=O)(=O)c2ccccc2)c2ccccc21)c1ccccc1 | -24.1 | 
CCN(Cc1ccccc1)c1ccc(/C=C/c2nccc3ccccc23)cc1 |  | 20.6 µM (active)
O=C(Nc1ccc([N+](=O)[O-])cc1)C(Cc1ccccc1)N1C(=O)c2cccc3cccc(c23)C1=O (stereo not drawn) |  | 12.5 µM (active)
CN1C(=O)C(O)(C2COC(C)(C)CC2=O)c2cc(Br)ccc21 (stereo not drawn) | -0.16 | 
CCOc1ccccc1OCC(=O)N/N=C(\C)Cc1ccc(OC)cc1 | -18.5 | 
CN(C)c1ccc(/C=C/c2ccnc3c(N)cccc23)cc1 |  | 16.4 µM (active)
CN1C/C(=C\c2ccc(N3CCOCC3)cc2)C(=O)/C(=C/c2ccc(N3CCOCC3)cc2)C1 |  | 18.4 µM (active)
COc1cc(N2CCCC2)c(OC)cc1/C=C(/C#N)c1ccc(Br)cc1 |  | 7.31 µM (active)
CC(=O)Nc1sc(/C(C#N)=C/c2ccc(Cl)c(Cl)c2)nc1-c1ccc(C)cc1 |  | 2.59 µM (active)
O=C(NCc1ccccc1)c1cccc2c1C(=O)c1ccc(/C=C/c3ccccc3)cc1S2(=O)=O |  | 16.4 µM (active)
COc1cc(CNCCSc2nnnn2C)ccc1OCc1c(F)cccc1Cl | -4.2 | 
COc1c(-c2ccc(O)c(O)c2)oc2cc(O)cc(O)c2c1=O |  | 14 µM (active)

SMILES | max response [%] | Potency
S=C(NCCSCc1ccc(Cl)cc1)Nc1ccccc1 | -0.773 | 
Cc1c(N=C2N=C(NC(=O)c3cccs3)c3ccccc32)c(=O)n(-c2ccccc2)n1C |  | 15.8 µM (active)
CC(C)CCNC(=O)c1ccc2c(c1)NC(=O)C(CS(=O)(=O)Cc1cccc(Br)c1)N2 (stereo not drawn) | 0.102 | 
COc1ccccc1C(=O)NC(=S)Nc1ccc(NC(=O)c2ccco2)cc1 | -12.8 | 
Cc1ccc(S(=O)(=O)CCSc2nc(C)cc(C(F)(F)F)c2C#N)cc1 |  | 15.8 µM (active)
CSc1ccccc1NC(=O)COC(=O)/C=C/c1ccco1 | -23.1 | 
Cc1cc(NC(=O)/C(C#N)=C\c2ccc(-c3ccc(SC(F)F)cc3)o2)n(-c2ccccc2)n1 |  | 9.2 µM (active)
O=C(Nc1ccc(Cl)cc1)Nc1ccon1 | -9.41 | 
CCOc1ccccc1C1CC(c2cccs2)=NN1S(C)(=O)=O (stereo not drawn) | -22.3 | 
CN1CCc2c(sc3c2C(=O)NC(c2ccc(-c4ccc(Cl)cc4)o2)N3)C1 (stereo not drawn) | -10.4 | 
COCCN(CCOC)Cc1c(O)ccc2c1O/C(=C\c1ccc(C)o1)C2=O | -17.2 | 
N#C/C=C/N1CCN(C(=O)c2ccco2)CC1 | 0.169 | 
O=S(=O)(Nc1nc2ccccc2nc1OCC(F)(F)F)c1cccs1 | -0.45 | 
Cc1cc2nc(SCCOC(=O)Nc3cccc(Cl)c3)nc(C)c2cc1C | 3.73 | 
Cc1ccc(S(=O)(=O)Nc2cc(Cl)c(O)c3ncccc23)cc1 | -26.9 | 
CCCOc1ccc2cc(C(=O)NCc3ccccc3)c(=O)oc2c1 | -1.07 | 
CCOc1cc(/C=C2\CCC/C(=C\c3cc(Cl)c(O)c(OCC)c3)C2=O)cc(Cl)c1O |  | 7.04 µM (active)
Cc1cccc(CN2C(=O)N/C(=C/c3ccc(C)s3)C2=O)c1 |  | 9.94 µM (active)
